# Data as given in PubChem BioAssay (EPA / NIEHS).
# The source made the active and inactive calls. The calls were made as follows: active = hit-call score of the fitted dose curve at least 0.9, where 1 is the maximum; inactive = score below 0.9.
# Assay: CCTE_Harrill_HTTr_Viability_MCF7: CCTE's 6-hour Cell Viability Assessment for the High-Throughput Transcriptomics (HTTr) Platform, in MCF-7 cells cultured in DMEM + 10% fetal bovine serum, Harrill Lab (AID 2284010)
# From the text: This is a cell-based assay that evaluates cell viability using high content imaging to evaluate membrane integrity using propidium iodide dye exclusion in a 384 well format.One of seven assay components measured from the CCTE_Harrill_HTTr_Viability assay. This was part of a full screening experiment. This is a cell-based assay that evaluates cell viability in MCF-7 cells cultured in DMEM + 10% fetal bovine serum. High content imaging is used to evaluate membrane integrity using propidium iodide dye exclusion. Measurements are taken at 6 hours after chemical dosing in 384-well format.The assay component endpoint CCTE_Harrill_HTTr_Viability_MCF7 was analyzed with bidirectional fitting relation to DMSO as the negative control and baseline of activity. Using a type of viability reporter, gain-of-signal activity can be used to evaluate membrane integrity using propidium iodide dye exclusion to understand changes in cytotoxicity. To generalize the intended target to other relatable targets, this assay endpoint is annotated to cell cycle, where the subfamily is cytotoxicity.
# Chemicals were tested in MCF7 cells in an eight point dilution series with a six hour exposure duration.
row,Structure (SMILES),outcome
1,CC1(c2ccc(Oc3ccccc3)cc2)OC(=O)N(Nc2ccccc2)C1=O (stereo not given),inactive
2,CN1CSC(=S)N(C)C1,inactive
3,O=C(O)C(F)(F)C(F)(F)C(F)(F)C(F)(F)C(F)(F)C(F)(F)C(F)(F)F,inactive
4,CCN(CC)C(=O)SCc1ccc(Cl)cc1,inactive
5,O=S1OCC2C(CO1)C1(Cl)C(Cl)=C(Cl)C2(Cl)C1(Cl)Cl (stereo not given),inactive
6,COP(=S)(OC)Oc1ccc(SC)c(C)c1,inactive
7,CNC(=O)/C=C(\C)OP(=O)(OC)OC,inactive
8,O=C(NC(=O)c1c(F)cccc1F)Nc1ccc(OC(F)(F)C(F)OC(F)(F)F)c(Cl)c1 (stereo not given),inactive
9,O=C(O)COc1ccc(Cl)cc1Cl,inactive
10,CC1(C)C(C=C(Cl)Cl)C1C(=O)OC(C#N)c1ccc(F)c(Oc2ccccc2)c1 (stereo not given),inactive
11,CNC(=O)Oc1cccc(N=CN(C)C)c1,inactive
12,OCCOc1ccccc1,inactive
13,CCC(C)Nc1c([N+](=O)[O-])cc(C(C)(C)C)cc1[N+](=O)[O-] (stereo not given),inactive
14,CNC(=O)CSP(=S)(OC)OC,inactive
15,CNC(=O)Oc1ccccc1OC(C)C,inactive
16,O=C1c2ccccc2C(=O)N1SC(Cl)(Cl)Cl,inactive
17,CCOCN(C(=O)CCl)c1c(C)cccc1CC,inactive
18,ClC1C(Cl)C(Cl)C(Cl)C(Cl)C1Cl (stereo not given),inactive
19,Oc1cc(Cl)ccc1Oc1ccc(Cl)cc1Cl,inactive
20,O=S(=O)(O)C(F)(F)C(F)(F)C(F)(F)C(F)(F)C(F)(F)C(F)(F)C(F)(F)C(F)(F)F,inactive

row,Structure (SMILES),outcome
1,COP(=O)(OC)OC=C(Cl)Cl,inactive
2,O=[N+]([O-])/N=C1\NCCN1Cc1ccc(Cl)nc1,inactive
3,O=C(Nc1ccccc1)Nc1cnns1,inactive
4,Cc1[nH]c(=O)n(C(C)(C)C)c(=O)c1Cl,inactive
5,C#CCN1C(=O)COc2cc(F)c(N3C(=O)C4=C(CCCC4)C3=O)cc21,inactive
6,CCc1ccc(C(=O)NN(C(=O)c2cc(C)cc(C)c2)C(C)(C)C)cc1,inactive
7,COP(=S)(OC)Oc1ccc([N+](=O)[O-])cc1,inactive
8,CC(C)N(C(=O)COc1nnc(C(F)(F)F)s1)c1ccc(F)cc1,inactive
9,CCCN(CCOc1c(Cl)cc(Cl)cc1Cl)C(=O)n1ccnc1,inactive
10,CC(C)OC(=O)Nc1cccc(Cl)c1,inactive
11,COc1nn(CSP(=S)(OC)OC)c(=O)s1,inactive
12,CCCN(CCC)c1c([N+](=O)[O-])cc(C(F)(F)F)cc1[N+](=O)[O-],inactive
13,C[C@H]1[C@H](c2ccc(Cl)cc2)SC(=O)N1C(=O)NC1CCCCC1,inactive
14,CC[C@H](C)[C@H]1O[C@]2(C=C[C@@H]1C)C[C@@H]1C[C@@H](C/C=C(\C)[C@@H](O[C@H]3C[C@H](OC)[C@@H](O[C@H]4C[C@H](OC)[C@@H](O)[C@H](C)O4)[C@H](C)O3)[C@@H](C)/C=C/C=C3\CO[C@@H]4[C@H](O)C(C)=C[C@@H](C(=O)O1)[C@]34O)O2 (tested in a mixture with another compound),inactive
15,CC(C)(C)C(O)/C(=C\c1ccc(Cl)cc1Cl)n1cncn1 (stereo not given),inactive
16,CC(C)(C)C(O)C(Oc1ccc(Cl)cc1)n1cncn1 (stereo not given),inactive
17,Clc1ccccc1-c1nnc(-c2ccccc2Cl)nn1,inactive
18,CCC(C)(NC(=O)c1cc(Cl)c(C)c(Cl)c1)C(=O)CCl (stereo not given),inactive
19,N#CN,inactive
20,CCOC1Oc2ccc(OS(C)(=O)=O)cc2C1(C)C (stereo not given),inactive
